Measured values reported in paper PMC4552634, “A New Set of Chemical Starting Points with Plasmodium falciparum Transmission-Blocking Potential for Antimalarial Drug Discovery” (PLoS ONE, 2015).
Among all 13,000 compounds or so, about 3,200 (25%) showed an effect of 50% or more. Some of the results follow.

System: P. falciparum stage V gametocytes
Design: BacTiter-Glo ATP luminescence viability of purified stage V gametocytes in 384-well plates, per cent inhibition versus DMSO
Settings: 48 h, 5 µM; inhibitor

Row | Compound | % Inhibition [%]
1 | COc1cc2cc(-c3nc4ccccc4[nH]3)c(N)nc2cc1OC [TCMDC-125600] | 19.66
2 | O=C(/C=C/c1ccc(Cl)c(Cl)c1)NCCCCCCN1CCN(C(=O)Nc2ccc(Cl)c(C(F)(F)F)c2)CC1 [TCMDC-135836] | -47.93
3 | Cc1cccc(CNc2ncc(C)c(NCCC(=O)Nc3ccccc3)n2)c1 [TCMDC-134848] | 47.31
4 | Cc1nc(N2CCC(C)CC2)c2c3c(sc2n1)CCCC3 [TCMDC-125646] | 3.329
5 | CCSc1nc2sc3c(c2c(=O)n1-c1ccccc1)CCN(C)C3 [TCMDC-123852] | 14.1
6 | CCOC(=O)C(=O)N1c2ccc(OCC)cc2-c2c(ssc2=S)C1(C)C [TCMDC-124090] | -28.77
7 | COc1ccc(C(=O)CCC(=O)N(CCC2CCCN2C)Cc2ccc(-c3ccc(CNCCc4ccc(S(C)(=O)=O)cc4)cn3)cc2)cc1F (stereo not shown) [TCMDC-141513] | -2.666
8 | COc1ccc(N2CCN(CCCNC(=O)c3ccc(NC(=O)c4cc(Cl)cc(Cl)c4)cc3)CC2)c(OC)c1 [TCMDC-138244] | -9.881
9 | COc1cccc(-c2csc(C(=O)NC3CCCCN(Cc4ccc(C(C)(C)C)cc4)C3)c2)c1 (stereo not shown) [TCMDC-134469] | -86.38
10 | O=C(Nc1ccc(F)cc1F)NC1CCN(CCCCCNC(=O)C2CC2c2ccc(Cl)c(Cl)c2)CC1 (stereo not shown) [TCMDC-136253] | -52.54
11 | CC(C)c1ccc(NC(=O)NC2CCN(CCCCCN(C)C(=O)/C=C/c3ccc(Cl)c(Cl)c3)C2)cc1 (stereo not shown) [TCMDC-139530] | -5.21
12 | N=C(NCCCCC1CCCCC1)c1cccc(C(=N)NCCCCC2CCCCC2)n1 [TCMDC-137452] | 115.6
13 | COc1ccc(C2CC(=O)C3=C(C2)NC(C)=C(C(=O)OC(C)C)C3c2ccccc2F)cc1OC (stereo not drawn) [TCMDC-124038] | 37.21
14 | CC(C)CCNCc1ccc(OCc2cccc(COc3ccc(CNCCC(C)C)cc3I)c2)c(I)c1 [TCMDC-137274] | 110.6
15 | CCn1c(SCc2ccc(F)cc2)nc2sc3c(c2c1=O)CCN(C)C3 [TCMDC-124551] | 44.44
16 | COc1ccc2nccc([C@@H](O)CN3CCC(NC(=O)c4cc5ccccc5[nH]4)CC3)c2c1 [TCMDC-140780] | -18.21
17 | O=c1cc(NCCC(CNCCc2ccccc2)NCc2cc(Br)cc(Br)c2)[nH]c2ccccc12 (stereo not shown) [TCMDC-140344] | 98.47
18 | COc1ccc(-c2cccc(NC(=O)c3ccc(Cl)cc3)c2)cc1CN1CCNCC1 [TCMDC-132601] | 95.75
19 | CC(C)COc1ccc(Cl)cc1Cc1ccc(-c2nc3cc(F)c(F)cc3[nH]2)o1 [TCMDC-136561] | 53.5
20 | N=c1n(CCN2CCCCC2)c2ccccc2n1CC(=O)c1cccc([N+](=O)[O-])c1 [TCMDC-123516] | -26.88

Row | Compound | % Inhibition [%]
21 | CNC(=O)c1cncc(/C=C/c2ccccc2S(N)(=O)=O)c1 [TCMDC-138266] | 49.76
22 | Cc1cc(NC2CCN(Cc3ccccc3)CC2)nc(NCCCCc2ccccc2)n1 [TCMDC-138304] | 79.92
23 | COc1ccccc1NS(=O)(=O)c1cc(C(=O)Nc2ccc(N3CCOCC3)c(S(=O)(=O)Nc3ccccc3Cl)c2)ccc1Cl [TCMDC-125591] | 13
24 | CC[C@H]1CN2CC[C@H]1C[C@@H]2[C@H](O)c1ccnc2ccc(O)cc12 [TCMDC-132025] | 31.63
25 | CCOC(=O)C1=C(C)N=c2sc(=Cc3cc(Cl)ccc3O)c(=O)n2C1c1ccc(OC)cc1 (stereo not drawn) [TCMDC-124112] | -5.89
26 | Cc1ccc2c(c1)nc(N)n2C[C@H](O)c1ccccc1 [TCMDC-138693] | 42.68
27 | Cc1cccc(Nc2nc(N)c3ccccc3n2)c1.Cl [TCMDC-123639] | -2.53
28 | O=C(NC1CCCCN(Cc2ccc3c(c2)OCCO3)C1)c1cc(-c2ccccc2F)cs1 (stereo not shown) [TCMDC-134517] | -15.69
29 | Cl.c1ccc2c(Nc3ccc(Cc4ccc(Nc5c6ccccc6nc6ccccc56)cc4)cc3)c3ccccc3nc2c1 [TCMDC-137354] | 113.6
30 | O=C(Nc1ccc(F)cc1)N1CCCN(c2ccnc3cc(Cl)ccc23)CC1 [TCMDC-133584] | -23.79
31 | CC(C)Cc1c(O)nc(SCCN2CCOCC2)[nH]c1=O [TCMDC-125767] | 17.13
32 | NCc1ccc(CNCc2cccc(-c3cccc(-c4nc5ccc(F)cc5[nH]4)c3)c2)cc1 [TCMDC-132816] | 98.03
33 | CN1CC[C@H](N(Cc2ccccc2F)c2ccc(C#N)c(Cl)c2)C1 [TCMDC-137035] | 21.12
34 | CN(C)CCNC(=O)c1ccc(-c2cnc3ccc(NCc4ccc(Cl)c(Cl)c4)nn23)cc1 [TCMDC-136678] | 106.7
35 | CC(CN1CCN(C)CC1)C(=O)Nc1ccc(-c2ccc(-c3nc4ccccc4[nH]3)s2)cc1 (stereo not shown) [TCMDC-137140] | 86.65
36 | Cc1ccccc1C1CCN(C2CCC(NC(=O)/C=C/c3c[nH]c4ccccc34)CC2)CC1 (stereo not drawn) [TCMDC-134103] | -47.56
37 | Cc1nc(N=C(N)N)nc2ccc(C(C)(C)C)cc12 [TCMDC-137936] | -23.7
38 | CC(=O)Nc1nc(C(=O)Nc2ccc(-c3cccc(-c4nc5ccc(C(F)(F)F)cc5[nH]4)c3)cc2)cs1 [TCMDC-137129] | -34.14
39 | FC(F)(F)c1ccc2nc(-c3cccc(-c4cccc(CN5CCN(c6ccncc6)CC5)c4)c3)[nH]c2c1 [TCMDC-132911] | -29.28
40 | NC(N)=Nc1ccc(OCCCCCOc2ccc(N=C(N)N)cc2Br)c(Br)c1 [TCMDC-137543] | 77.55
